Reference: PMC7862700, “An all-to-all approach to the identification of sequence-specific readers for epigenetic DNA modifications on cytosine”

Legend:
Experiment in all cases: DAPPL (digital affinity profiling via proximity ligation, sequencing); 10 mM Tris-HCl pH 7.5, 50 mM NaCl, 1 mM DTT, 4% glycerol, room temperature, 30 min; GST-TFs on glutathione beads, 16-mer random dsDNA library, 0.1% formaldehyde crosslink after washing; high values mean tight binding
Details in all cases: protein: recombinant; tags: N-terminal GST; dsDNA, one strand shown
FLI1 = target: T1, FLI1 (Homo sapiens, UniProt Q01543 1-452)
T1 sequence: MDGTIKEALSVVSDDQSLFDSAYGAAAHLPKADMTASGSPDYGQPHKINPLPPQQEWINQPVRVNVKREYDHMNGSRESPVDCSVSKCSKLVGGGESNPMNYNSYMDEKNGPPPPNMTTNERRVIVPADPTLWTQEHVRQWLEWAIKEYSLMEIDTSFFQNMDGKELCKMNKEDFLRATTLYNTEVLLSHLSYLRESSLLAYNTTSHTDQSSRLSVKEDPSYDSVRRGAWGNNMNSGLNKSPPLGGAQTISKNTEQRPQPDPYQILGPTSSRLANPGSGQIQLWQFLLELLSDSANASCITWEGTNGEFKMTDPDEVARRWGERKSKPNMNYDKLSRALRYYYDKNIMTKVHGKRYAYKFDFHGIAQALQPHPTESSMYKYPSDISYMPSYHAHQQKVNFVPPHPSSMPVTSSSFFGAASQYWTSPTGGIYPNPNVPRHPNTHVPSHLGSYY
In short: (§1)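 The binding signal reported is, for every hexamer, its read frequency for a factor over its read frequency for the tag-only sample. Reads came from pools of yeast-expressed, GST-fused human transcription factors on glutathione beads, barcoded with DNA and mixed with that sample, which were incubated with 200 nmole of a random double-stranded 16-mer DNA library in Tris/NaCl/DTT/glycerol buffer at room temperature for 30 min. After washing, the pools were crosslinked with 0.1% formaldehyde, proximity-ligated with BsaI/T4 ligase for 1 h at 37 °C, PCR-amplified and sequenced on an Illumina NextSeq500.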

ELK1 = target: T2, ELK1 (Homo sapiens, UniProt P19419 1-428)
T2 sequence: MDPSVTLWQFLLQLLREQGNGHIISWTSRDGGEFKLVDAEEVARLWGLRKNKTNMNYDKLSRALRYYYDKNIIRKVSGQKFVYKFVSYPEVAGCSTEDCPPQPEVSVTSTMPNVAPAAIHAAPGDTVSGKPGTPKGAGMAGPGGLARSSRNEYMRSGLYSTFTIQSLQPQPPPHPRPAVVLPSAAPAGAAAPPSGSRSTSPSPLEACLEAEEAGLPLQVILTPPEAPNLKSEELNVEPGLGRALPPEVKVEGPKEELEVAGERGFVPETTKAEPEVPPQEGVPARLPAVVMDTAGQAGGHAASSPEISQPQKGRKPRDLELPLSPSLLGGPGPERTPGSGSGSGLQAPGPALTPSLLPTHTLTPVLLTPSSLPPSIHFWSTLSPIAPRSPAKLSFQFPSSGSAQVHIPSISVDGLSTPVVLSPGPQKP
In short: as §1

GABPA = target: T3, GABPA (Homo sapiens, UniProt Q06546 1-454)
T3 sequence: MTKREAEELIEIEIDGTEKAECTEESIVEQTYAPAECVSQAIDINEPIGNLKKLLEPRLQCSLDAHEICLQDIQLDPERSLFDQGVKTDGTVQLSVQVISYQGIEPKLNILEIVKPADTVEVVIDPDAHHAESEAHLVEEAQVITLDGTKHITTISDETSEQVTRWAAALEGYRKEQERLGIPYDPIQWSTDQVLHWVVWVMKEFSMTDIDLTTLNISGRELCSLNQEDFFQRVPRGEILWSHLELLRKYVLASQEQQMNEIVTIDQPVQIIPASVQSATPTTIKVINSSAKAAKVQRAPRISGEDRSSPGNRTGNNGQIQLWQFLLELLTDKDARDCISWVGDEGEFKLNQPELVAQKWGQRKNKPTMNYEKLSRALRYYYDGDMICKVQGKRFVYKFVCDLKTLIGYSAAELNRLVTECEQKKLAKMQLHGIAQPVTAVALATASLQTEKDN
In short: as §1

ERG = target: T4, ERG (Homo sapiens, UniProt P11308 1-479)
T4 sequence: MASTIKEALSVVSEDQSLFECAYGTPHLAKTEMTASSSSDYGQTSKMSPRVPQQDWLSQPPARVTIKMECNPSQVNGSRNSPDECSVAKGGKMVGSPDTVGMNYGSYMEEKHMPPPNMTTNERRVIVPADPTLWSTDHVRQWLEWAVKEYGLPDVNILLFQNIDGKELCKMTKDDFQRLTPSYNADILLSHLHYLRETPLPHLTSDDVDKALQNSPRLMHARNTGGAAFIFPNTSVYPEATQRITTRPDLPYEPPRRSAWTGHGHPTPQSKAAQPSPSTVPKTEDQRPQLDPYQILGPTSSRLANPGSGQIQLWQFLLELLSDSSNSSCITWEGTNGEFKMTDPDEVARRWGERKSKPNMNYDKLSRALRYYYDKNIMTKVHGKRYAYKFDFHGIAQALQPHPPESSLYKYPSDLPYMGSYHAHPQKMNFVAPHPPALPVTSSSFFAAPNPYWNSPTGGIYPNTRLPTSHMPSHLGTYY
In short: as §1

ELF1 = ELF1 (Homo sapiens, UniProt P32519 1-619)
Chain of ELF1 (P32519 whole entry): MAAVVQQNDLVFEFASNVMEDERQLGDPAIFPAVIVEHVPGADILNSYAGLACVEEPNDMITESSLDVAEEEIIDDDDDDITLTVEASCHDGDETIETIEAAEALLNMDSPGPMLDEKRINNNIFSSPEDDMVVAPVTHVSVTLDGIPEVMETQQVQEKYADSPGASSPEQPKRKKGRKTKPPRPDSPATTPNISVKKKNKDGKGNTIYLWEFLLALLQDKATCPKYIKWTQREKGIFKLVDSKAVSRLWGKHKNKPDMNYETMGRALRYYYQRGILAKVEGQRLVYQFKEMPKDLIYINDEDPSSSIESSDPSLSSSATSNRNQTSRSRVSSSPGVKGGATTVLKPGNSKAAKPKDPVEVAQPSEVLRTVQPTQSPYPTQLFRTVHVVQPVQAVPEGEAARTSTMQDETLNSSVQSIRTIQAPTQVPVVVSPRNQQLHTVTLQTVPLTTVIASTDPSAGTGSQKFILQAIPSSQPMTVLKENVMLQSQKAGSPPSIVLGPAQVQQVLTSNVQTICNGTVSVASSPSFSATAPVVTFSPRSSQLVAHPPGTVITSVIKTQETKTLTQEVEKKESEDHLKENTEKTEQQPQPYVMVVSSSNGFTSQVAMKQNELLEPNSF
In short: as §1

EHF = target: T5, EHF (Homo sapiens, UniProt Q9NZC4 1-300)
T5 sequence: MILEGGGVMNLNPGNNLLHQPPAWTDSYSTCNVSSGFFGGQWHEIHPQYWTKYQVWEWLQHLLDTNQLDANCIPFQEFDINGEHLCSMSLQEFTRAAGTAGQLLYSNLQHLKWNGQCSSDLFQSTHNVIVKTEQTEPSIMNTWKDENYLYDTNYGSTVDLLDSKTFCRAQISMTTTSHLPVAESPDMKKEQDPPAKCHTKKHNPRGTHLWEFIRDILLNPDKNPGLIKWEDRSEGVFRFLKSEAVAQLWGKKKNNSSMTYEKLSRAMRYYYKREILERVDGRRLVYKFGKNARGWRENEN
In short: as §1

SPI1 = SPI1 (Homo sapiens, UniProt P17947 1-270)
In short: as §1

SPIB = SPIB (Homo sapiens, UniProt Q01892 1-262)
Chain of SPIB (Q01892 whole entry): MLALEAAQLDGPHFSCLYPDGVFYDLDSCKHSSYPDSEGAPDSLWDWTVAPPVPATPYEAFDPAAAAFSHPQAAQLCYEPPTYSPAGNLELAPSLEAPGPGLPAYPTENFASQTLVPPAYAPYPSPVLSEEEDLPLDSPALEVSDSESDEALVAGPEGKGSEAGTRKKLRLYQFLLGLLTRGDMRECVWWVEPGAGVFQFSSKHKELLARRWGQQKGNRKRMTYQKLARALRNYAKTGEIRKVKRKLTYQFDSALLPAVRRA
In short: as §1

ELK3 = target: T6, ELK3 (Homo sapiens, UniProt P41970 1-407)
T6 sequence: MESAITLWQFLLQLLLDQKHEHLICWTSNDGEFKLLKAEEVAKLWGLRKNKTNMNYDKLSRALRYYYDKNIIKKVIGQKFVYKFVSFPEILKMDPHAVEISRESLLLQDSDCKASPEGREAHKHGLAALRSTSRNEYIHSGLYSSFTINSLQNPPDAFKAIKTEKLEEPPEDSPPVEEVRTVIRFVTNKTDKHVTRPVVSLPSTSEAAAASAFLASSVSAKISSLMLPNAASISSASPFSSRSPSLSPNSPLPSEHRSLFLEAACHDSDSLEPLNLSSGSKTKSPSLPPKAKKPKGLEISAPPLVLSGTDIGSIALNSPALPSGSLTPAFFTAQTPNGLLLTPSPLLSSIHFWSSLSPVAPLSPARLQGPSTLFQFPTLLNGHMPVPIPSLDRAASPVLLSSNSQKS
In short: as §1

TAGCTT
binding signal (FLI1): 1.18 fold enrichment (6-mer frequency, TF over GST control)
binding signal (ELK1): 1.26 fold enrichment (6-mer frequency, TF over GST control)
binding signal (GABPA): 1.31 fold enrichment (6-mer frequency, TF over GST control)
binding signal (ERG): 1.17 fold enrichment (6-mer frequency, TF over GST control)
binding signal (ELF1): 1.21 fold enrichment (6-mer frequency, TF over GST control)
binding signal (EHF): 1.21 fold enrichment (6-mer frequency, TF over GST control)
binding signal (SPI1): 1.25 fold enrichment (6-mer frequency, TF over GST control)
binding signal (SPIB): 1.29 fold enrichment (6-mer frequency, TF over GST control)
binding signal (ELK3): 1.31 fold enrichment (6-mer frequency, TF over GST control)

TCGTTT
binding signal (FLI1): 1.13 fold enrichment (6-mer frequency, TF over GST control)
binding signal (ELK1): 1.21 fold enrichment (6-mer frequency, TF over GST control)
binding signal (GABPA): 1.28 fold enrichment (6-mer frequency, TF over GST control)
binding signal (ERG): 1.15 fold enrichment (6-mer frequency, TF over GST control)
binding signal (ELF1): 1.15 fold enrichment (6-mer frequency, TF over GST control)
binding signal (EHF): 1.22 fold enrichment (6-mer frequency, TF over GST control)
binding signal (SPI1): 1.2 fold enrichment (6-mer frequency, TF over GST control)
binding signal (SPIB): 1.18 fold enrichment (6-mer frequency, TF over GST control)
binding signal (ELK3): 1.05 fold enrichment (6-mer frequency, TF over GST control)

TAGTAT
binding signal (FLI1): 1.25 fold enrichment (6-mer frequency, TF over GST control)
binding signal (ELK1): 1.34 fold enrichment (6-mer frequency, TF over GST control)
binding signal (GABPA): 1.28 fold enrichment (6-mer frequency, TF over GST control)
binding signal (ERG): 1.23 fold enrichment (6-mer frequency, TF over GST control)
binding signal (ELF1): 1.29 fold enrichment (6-mer frequency, TF over GST control)
binding signal (EHF): 1.38 fold enrichment (6-mer frequency, TF over GST control)
binding signal (SPI1): 1.23 fold enrichment (6-mer frequency, TF over GST control)
binding signal (SPIB): 1.33 fold enrichment (6-mer frequency, TF over GST control)
binding signal (ELK3): 1.15 fold enrichment (6-mer frequency, TF over GST control)

CCTGCT
binding signal (FLI1): 1.46 fold enrichment (6-mer frequency, TF over GST control)
binding signal (ELK1): 1.72 fold enrichment (6-mer frequency, TF over GST control)
binding signal (GABPA): 1.46 fold enrichment (6-mer frequency, TF over GST control)
binding signal (ERG): 1.65 fold enrichment (6-mer frequency, TF over GST control)
binding signal (ELF1): 1.61 fold enrichment (6-mer frequency, TF over GST control)
binding signal (EHF): 1.61 fold enrichment (6-mer frequency, TF over GST control)
binding signal (SPI1): 1.78 fold enrichment (6-mer frequency, TF over GST control)
binding signal (SPIB): 1.59 fold enrichment (6-mer frequency, TF over GST control)
binding signal (ELK3): 1.61 fold enrichment (6-mer frequency, TF over GST control)

TATTCC
binding signal (FLI1): 1.65 fold enrichment (6-mer frequency, TF over GST control)
binding signal (ELK1): 1.68 fold enrichment (6-mer frequency, TF over GST control)
binding signal (GABPA): 1.6 fold enrichment (6-mer frequency, TF over GST control)
binding signal (ERG): 1.52 fold enrichment (6-mer frequency, TF over GST control)
binding signal (ELF1): 1.59 fold enrichment (6-mer frequency, TF over GST control)
binding signal (EHF): 1.58 fold enrichment (6-mer frequency, TF over GST control)
binding signal (SPI1): 1.48 fold enrichment (6-mer frequency, TF over GST control)
binding signal (SPIB): 1.49 fold enrichment (6-mer frequency, TF over GST control)
binding signal (ELK3): 1.56 fold enrichment (6-mer frequency, TF over GST control)

CTTGCC
binding signal (FLI1): 1.29 fold enrichment (6-mer frequency, TF over GST control)
binding signal (ELK1): 1.17 fold enrichment (6-mer frequency, TF over GST control)
binding signal (GABPA): 1.3 fold enrichment (6-mer frequency, TF over GST control)
binding signal (ERG): 1.24 fold enrichment (6-mer frequency, TF over GST control)
binding signal (ELF1): 1.29 fold enrichment (6-mer frequency, TF over GST control)
binding signal (EHF): 1.33 fold enrichment (6-mer frequency, TF over GST control)
binding signal (SPI1): 1.38 fold enrichment (6-mer frequency, TF over GST control)
binding signal (SPIB): 1.22 fold enrichment (6-mer frequency, TF over GST control)
binding signal (ELK3): 1.3 fold enrichment (6-mer frequency, TF over GST control)

AAATTG
binding signal (FLI1): 1.2 fold enrichment (6-mer frequency, TF over GST control)
binding signal (ELK1): 1.23 fold enrichment (6-mer frequency, TF over GST control)
binding signal (GABPA): 1.26 fold enrichment (6-mer frequency, TF over GST control)
binding signal (ERG): 1.23 fold enrichment (6-mer frequency, TF over GST control)
binding signal (ELF1): 1.22 fold enrichment (6-mer frequency, TF over GST control)
binding signal (EHF): 1.28 fold enrichment (6-mer frequency, TF over GST control)
binding signal (SPI1): 1.26 fold enrichment (6-mer frequency, TF over GST control)
binding signal (SPIB): 1.25 fold enrichment (6-mer frequency, TF over GST control)
binding signal (ELK3): 1.22 fold enrichment (6-mer frequency, TF over GST control)

TATCGT
binding signal (FLI1): 1.18 fold enrichment (6-mer frequency, TF over GST control)
binding signal (ELK1): 1.28 fold enrichment (6-mer frequency, TF over GST control)
binding signal (GABPA): 1.04 fold enrichment (6-mer frequency, TF over GST control)
binding signal (ERG): 1.14 fold enrichment (6-mer frequency, TF over GST control)
binding signal (ELF1): 1.14 fold enrichment (6-mer frequency, TF over GST control)
binding signal (EHF): 1.1 fold enrichment (6-mer frequency, TF over GST control)
binding signal (SPI1): 1.07 fold enrichment (6-mer frequency, TF over GST control)
binding signal (SPIB): 1.2 fold enrichment (6-mer frequency, TF over GST control)
binding signal (ELK3): 1.18 fold enrichment (6-mer frequency, TF over GST control)
